# Measurements published in PubChem BioAssay AID1794845 (National Center for Advancing Translational Sciences (NCATS), 2023).
# The campaign covered roughly 6,900 compounds. Fewer than 10 were called active. Not all results are given here. Values without a mark were called inactive. The call rests on the fitted dose curve; in most records, active means well fitted curve in the direction sought with a large enough effect; inconclusive means small, poorly fitted or top-dose-only effect, or another doubt; inactive means no such curve, though single readings can be large or run the other way.
# Target: Metallo-beta-lactamase type 2 (Klebsiella pneumoniae) (UniProt C7C422)
# Test: qHTS to identify inhibitors of the New Delhi Metallo-beta-lactamase (NDM): primary screen against the NCATS Gemini Collection; further: % of control where 0% means no effect
# Conditions: NDM-1 enzyme, meropenem hydrolysis, absorbance 300 nm; series mostly up to 38.4 µM; activity % (negative = inhibition): at the top concentration
# Description: Assay Submitter (PI): James Inglese Ph.D., Patricia Dranchak Ph.D., Mahesh Aitha Ph.D. Assay Development and Screening Technology Laboratory (ADST) National Center for Advancing Translational Sciences (NCATS), Rockville, MD National Institute of Health (NIH), Bethesda, Maryland The metallo-beta-lactamases (MBL) are a main antibiotic resistance mechanism evolved by bacteria. There is an urgent clinical need for MBL inhibitors to mitigate this growing threat. To support a machine-based learning study, qHTS has been used to experimentally test inhibitors identified by prediction tools.
# PROTOCOL TABLE (as described by Inglese et al., 2007) SEQUENCE No. (e.g., 1, 2, 3, etc.); […] (e.g., enzyme, Incubation, Reagent, etc.); VALUE; DESCRIPTION 1; NDM-1; 4 uL of 3 nM enzyme [2 nM final] in 50 mM HEPES (pH 7.0), 1 uM […], 0.01% Tween20; Use BioRaptr to dispense into Aurora black, clear bottom low base 1536-well plates 2; Compounds; 23 nL; Use Pin Tool (Wako) to transfer DMSO control and library compounds in DMSO 3; Incubate; >30 min 4; Reagent; 2 uL of 150 uM meropenem [50 uM final] 5; Incubate; 30 min. 6; Detector; Absorbance at 300 nm (bandwidth = 5 nm, 25 flashes/well) on Tecan Infinity NOTES (numbers refer to sequence above) 1; Column 1 of each plate received assay buffer without enzyme and columns 2-48 received enzyme for a final assay concentration of 2 nM. 2; Control plate contained DMSO in columns 1, 2, 3, and 4. 3; Compound interaction with enzyme. 4; Meropenem substrate was prepared in the same assay buffer as step 1 for a final assay concentration of 50 uM and added to all wells across the assay plates. 5; Substrate interaction with enzyme, plateau phase of kinetics. 6; Default reader settings were applied for absorbance read at 300 nm, bandwidth = 5 nm, 25 flashes/well. References: Inglese J, Shamu CE, Guy RK. 2007. Reporting data from high-throughput screening of small-molecule libraries. Nat Chem Biol. doi:10.1038/nchembio0807-438 Yasgar A, Shinn P, Jadhav A, Auld D, Michael S, Zheng W, Austin CP, Inglese J, Simeonov A. 2008. Compound Management for Quantitative High-Throughput Screening. J Lab Autom 13:79 - 89. doi:10.1016/j.jala.2007.12.004
# Chain of Metallo-beta-lactamase type 2 (Klebsiella pneumoniae) (C7C422 whole entry, looked up): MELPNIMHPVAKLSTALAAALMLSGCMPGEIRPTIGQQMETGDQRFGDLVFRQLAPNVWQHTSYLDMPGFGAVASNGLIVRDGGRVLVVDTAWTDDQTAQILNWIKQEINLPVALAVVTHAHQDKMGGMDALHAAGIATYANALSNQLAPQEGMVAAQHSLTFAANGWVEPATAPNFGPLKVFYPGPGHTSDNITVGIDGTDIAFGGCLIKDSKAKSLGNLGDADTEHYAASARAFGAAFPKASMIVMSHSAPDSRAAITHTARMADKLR
row,Compound,activity % (negative = inhibition)
1,CCCc1ccc2oc(C(=O)N(C)CCC3CCCCO3)c(C)c2c1 (configuration not stated),4.21%
2,O=C1NCCCc2[nH]c(-c3cnn(-c4ccc(F)cc4)c3)nc21,23%
3,CCc1nc2c(c(-c3ccc(Cl)cc3)n1)CN(Cc1ccccn1)CC2,102%
4,CCN1CCC(CC(=O)N2CCC(C3CCN(C(=O)NC)CC3)C2)CC1 (configuration not stated),26.7%
5,CN(C)S(=O)(=O)N1CCc2nn(C)c(=O)n2CC1,10.1%
6,CC(=O)c1ccc(NC(=O)N[C@H]2CCN3C(=O)[C@@H](Cc4ccccc4)NC(=O)[C@H]23)cc1,13.7% [at 57.5 µM]
7,CCn1ccc(C(=O)N2CC(c3nc(CCOCC4CC4)no3)C2)n1,-0.382%
8,NC(=O)[C@@H](Cc1ccccc1)NC(=O)[C@@H]1C[C@@H](NS(=O)(=O)c2cccs2)CCN1C(=O)CSCC(=O)O,0.756%
9,COc1cccc(CCC(=O)N2CCC(OCC3CC3)C2)c1 (configuration not stated),22%
10,CN1C(=O)CC[C@]2(C(=O)NCc3ccco3)CCCC[C@@H]12,73.1%
11,Cc1cn2nnc(C(=O)N3CCC(C(=O)Nc4cccc(F)c4)CC3)c2c(=O)[nH]1,-2.5%
12,COc1ccc(CN(C)C2CCCN(CCc3ccccc3)C2)c(OC)c1OC (configuration not stated),-2.17%
13,CC(=O)N1CCC(OCCOc2ccccc2)CC1,-7.31%
14,CCOc1c(CN(C)C(=O)Cn2cccc(OC)c2=O)cccc1OC,1.77%
15,Oc1ccccc1CN1CC(CNc2cccnc2)C2(C1)CN(c1ccccc1)C2 (configuration not stated),28.9% [at 57.5 µM]
16,O=C(CC1CCCC1)N1C[C@@H](CO)[C@@H]2Oc3ccc(Cl)cc3[C@@H]21,7.23%
17,COC1CCOC2(CCN(C(=O)Cc3ccccc3)CC2)C1 (configuration not stated),-13.9%
18,CCc1ccc(S(=O)(=O)N2c3ccccc3CC2c2nnc(C3CCOCC3)o2)cc1 (configuration not stated),0.344%
19,CC(C)(C)OC(=O)N1CC(NCc2cccc(F)c2F)C1,40% [at 57.5 µM]
20,C1=C(c2nc(-c3ccncc3)cc3c2ccn3Cc2cccnc2)CCOC1,17.9% [at 57.5 µM]
21,COC(=O)N1CCCCC1C(=O)N1CCC2(CC1)c1nc[nH]c1CCN2C (configuration not stated),-2.82%
22,O=C(N1CCCCCC1CN1CCOCC1)C1(c2ccccc2)CC1 (configuration not stated),12.4%
23,CCC1CN(C(=O)c2ccc(NCc3cnn(CC)c3)nc2)CCN1C(C)C (configuration not stated),1.35%
24,N#CC1CCN(C(=O)C2CCN(C(=O)c3ccc(-c4cncnc4)cc3)CC2)CC1,-3.71%
25,CC(C)C(=O)N1CCC(NCCOc2ccccc2Cl)CC1,12.6%
26,CC(C)N(Cc1nccn1C)C(=O)CC(c1ccccc1)c1ccccc1F (configuration not stated),23%

row,Compound,activity % (negative = inhibition)
1,CCc1ccccc1NC(=O)N1C[C@@H](F)C[C@H]1C(=O)N1CCc2ccccc2C1,0.167%
2,COCCOCc1nc(C2CCCN2C(=O)Nc2ccc(F)cc2F)no1 (configuration not stated),-10%
3,COc1ccc(NC(=O)[C@@H]2C[C@H](c3ccc(F)cc3)N(Cc3ccccc3Cl)C2)cn1,6.46% [at 57.5 µM]
4,CN(C)C(=O)N1CCC2(CC1)CC(c1cccc(C(F)(F)F)c1)=NO2,-0.151%
5,COC1CCOC2(CCN(C(=O)CCc3nc4ccccc4s3)CC2)C1 (configuration not stated),18.8%
6,Cc1cc(C)n(C2CCN(c3nccc(-c4ccccn4)n3)C2)n1 (configuration not stated),25.4%
7,CN(C)Cc1nnc(C2CC(NC(=O)Cc3c[nH]c(=O)n(C)c3=O)C2)n1C (configuration not stated),-2.57%
8,O=C(C1CCCN1C(=O)Cc1ccc(F)cc1)N1CCC(N2CCOCC2=O)CC1 (configuration not stated),12.7%
9,O=C1CCC(C(=O)N2CCSCC2)CN1CCc1cccc(F)c1 (configuration not stated),6.53%
10,CCN(Cc1ccncc1)C(=O)c1coc(COc2cccc(C(F)(F)F)c2)n1,0.141%
11,CCOC(=O)[C@H]1C[C@]2(CCCCNC2=O)N(C(=O)c2cccc(OC)c2)[C@H]1c1ccco1,-4.71%
12,Cc1cn2nc(C(=O)N3CCC(C(=O)NCc4ccccn4)CC3)cc2c(=O)[nH]1,18.9%
13,Cn1cc(CN2C[C@H](C(=O)Nc3nccs3)C[C@@H]2c2cccc(C(F)(F)F)c2)cn1,4.37% [at 57.5 µM]
14,COc1ccc(C(=O)N2CCC[C@H]2c2nc(-c3ccccc3)no2)cc1,5.95%
15,COc1ccc(NC(=O)c2nc3sccn3c2-c2cccc(OC)c2)cc1,27.7%
16,C[C@@H]1CN(C(=O)CN2CCN(c3ncccn3)CC2)C[C@@]1(O)C1CCC1,14.1%
17,Cc1nc(C)c(C(=O)N2CCC(Cc3nc(C4CC4)n[nH]3)CC2)s1,18.2%
18,Cn1cc(CN2CCN(c3ccc(C#N)cn3)CC2)c(-c2ccccc2)n1,12.2%
19,CCc1cc(=O)n(CC(=O)N2CCN(c3ccccc3OC)CC2)c(-c2ccccc2)n1,-0.786%
20,COCCN1C[C@@H]2[C@H](c3ccccc31)[C@@H](CO)[C@@H](c1ccccc1)N2C(=O)COC(C)=O,4.01%
21,Cc1ccc(CNC(=O)N(C)CC2CCOCC2)cc1,-0.782%
22,COCC(=O)N1CCC(C2CCN(C(=O)c3ccncc3)CC2)C1 (configuration not stated),-0.46%
23,COc1cccc(CCC(=O)N2CCC3(CC2)N=C(c2ccccc2)NO3)c1,16.3%
24,CCN1c2cc(C(=O)NCc3cccc(OC)c3)ccc2C(=O)N2CCCCCC21 (configuration not stated),-1.41%
25,c1coc(-c2nnc([C@H]3CCN(Cc4c[nH]c5ccccc45)C3)o2)c1,37.1% [at 57.5 µM]
26,C[C@@H]1CN(C2(C(=O)NCc3n[nH]c4c3CCC4)Cc3ccccc3C2)C[C@H](C)O1,0.0426%

row,Compound,activity % (negative = inhibition)
1,CCOC(=O)C1c2c(OC)ccc3c2C(=CC(C)(C)CO3)CN1C(=O)C1CC1 (configuration not stated),2.76%
2,Cc1cccc(-c2nc3ccc(C(=O)NC4CCCCCC4)cc3o2)n1,29% [at 57.5 µM]
3,O=C1CCN(C(=O)[C@@H]2CCCN2C(=O)Nc2ccccc2)CCCCCCN1,-1.52%
4,CCc1ccc(NC(=O)Cn2nc3n(c2=O)CCCC3)cc1,-0.266%
5,COCC1CN(C)CC12CCN(Cc1sccc1C)CC2 (configuration not stated),-2.49%
6,Fc1ccccc1-c1noc(NCCc2ccc(Cl)cc2)n1,14.8%
7,Nc1nc(CCC(=O)N[C@@H]2[C@@H](Cc3ccccc3)[C@H]3OCC[C@@H]23)cs1,-5.81%
8,O=C([C@H]1C[C@H](Oc2cccnc2)CN1C(=O)c1ccc2ccccc2n1)N1CCOCC1,27%
9,O=S(=O)(c1cnc[nH]1)N1CCC(c2nc(CCOCC3CC3)no2)C1 (configuration not stated),-2.63%
10,CCc1ccc(CN2CCN(c3ccc(C(N)=O)cn3)CC2)nc1,17.8%
11,COCC(=O)N(C1CCOCC1)C1CCN(C(=O)c2cccnc2C)CC1,10.8%
12,CC(C)CCN1CCC(N2CCN(C(=O)c3ccc(Br)o3)CC2)C1=O (configuration not stated),57%
13,Cc1cc(C(=O)NC2CCCC2)c2c(C3CCNC3)noc2n1 (configuration not stated),1.69%
14,CCS(=O)(=O)N1CCC2(CCC2OC)CC1 (configuration not stated),27.6%
15,Cc1cnc(CC2CCN(S(=O)(=O)c3ccc4c(c3)CCC4)CC2)n1CC1CC1,12.7%
16,CC1CCCCN1Cc1nnc2cc(-c3nc(-c4ccccc4)no3)ccn12 (configuration not stated),11.3%
17,COc1ccc(CN2CCc3nc(N4CCN(C)CC4)[nH]c(=O)c3CC2)c(OC)c1OC,2.04%
18,Cn1nc2n(c1=O)CCN(C1CCSCC1)CC2,2.04%
19,COc1ccccc1CC(=O)Nc1cccn2nc(C(C)C)nc12,4.57%
20,O=C(C1CCCN([S+](=O)([O-])c2cccc(C(F)(F)F)c2)C1)N1CCC(c2nc3ncccc3[nH]2)C1 (configuration not stated),3.41%
21,O=C(COc1cccc(-c2nnc3n2CCCC3)c1)NCc1ccccc1,-4.92%
22,CCNC(=O)c1c(C)oc2c1CN(Cc1ccc(Br)o1)CC2,6.18%
23,COc1ccc2c(c1)c(CN1C[C@@H](CO)[C@H](c3nc(C)no3)C1)cn2C,23.1%
24,Nc1nc(CCC(=O)N[C@@H]2COCC[C@H]2Oc2ccc(CO)cc2)cs1,-3.81%
25,Cc1cccc2c1O[C@H]1[C@H](CO)CN([S+](=O)([O-])c3cccs3)[C@@H]21,4.48%
26,Cc1cccc(C(=O)N2CC[C@H]3C(=O)NCCCCCCN(Cc4ccncc4)[C@@H]3C2)c1,1.14%

row,Compound,activity % (negative = inhibition)
1,Fc1ccc2nc(CO[C@H]3CN(C4CCOCC4)C[C@H]3F)[nH]c2c1,3.56% [at 57.5 µM]
2,O=C(c1ccccc1)N1CCC2(CC(Cc3ccccc3)=NO2)C1 (configuration not stated),9.1% [at 57.5 µM]
3,CCc1nc2c(c(-c3ccc(O)cc3)n1)CN(Cc1ccc(NC(C)=O)cc1)CC2,13.5%
4,Cc1ncnc(N2CCN(C(=O)C3CCN(C(=O)C4CC4)CC3)CC2)c1C,7.66%
5,O=C(CC1CCOCC1)Nc1ccc(N2CCOCC2)cc1,-5.65%
6,CCNc1ncc(C(=O)N[C@H](C2CCNCC2)C2CC(O)C2)cn1 (some centres not stated),21.5%
7,CCOC(=O)C1(Cc2ccccc2F)CCCN(C(=O)c2ccc3c(c2)OCCO3)C1 (configuration not stated),-0.209%
8,O=C(NC1CC(c2nnc(CO)n2C2CC2)C1)c1ccc2c(c1)CCO2 (configuration not stated),-1.33%
9,Nc1nc(CCCNC(=O)C2CC(=O)N(Cc3ccccn3)C2)cs1 (configuration not stated),5.55%
10,Fc1ccc(-c2cccc(CN3CC4CCC(C3)N4c3ccc(C(F)(F)F)cc3)c2)c(F)c1,5.91%
11,CC(=O)Nc1cccc(-c2ncc3c(n2)OCCN(CC2CC2)C3=O)c1,23.9% [at 57.5 µM]
12,CN(C)CC1(O)CCN(C(=O)Cn2cc(C(=O)C3CC3)c3ccccc32)C1 (configuration not stated),69.4%
13,Nc1ncccc1CNC(=O)[C@H]1CCC[C@H](O)C1,16.9%
14,COc1ccc(-c2cc(-c3ccncc3)cn3cncc23)cc1,2.77% [at 57.5 µM]
15,O=C1NCCOCCCN(S(=O)(=O)c2ccccc2)[C@H]2CCCC[C@@H]12,77.7%
16,Cc1cc(C(=O)N2CC(N(C(=O)NC(C)C)C3CCOCC3)C2)nn1C,-2.63%
17,Cc1[nH]c2ccccc2c1CC(=O)NCc1ccccc1-n1cncn1,7.08%
18,COC(=O)N1CCN(Cc2cc(=O)c3cc(F)ccc3[nH]2)CC1,14%
19,CCCN(C)C(=O)c1c(-c2ccc(F)cc2)noc1[C@H](C)O,-10.9% [at 57.5 µM]
20,O=C(NCc1nc(-c2ncccn2)no1)C1CC2(CCNCC2)CN1 (configuration not stated),-0.57%
21,CC(C)N1CC[C@@H]2[C@H]1C(=O)NC[C@H](CCC(=O)NCc1ccc(F)cc1)N2C,28% [at 57.5 µM]
22,Cc1cccc(O[C@H]2COCCN(c3nc4ccccc4o3)C2)n1,14.5% [at 57.5 µM]
23,COc1ccc(NC(=O)C2CCN(C(=O)c3ncn4c3COC(c3ccccc3)C4)CC2)cc1Cl (configuration not stated),24.2%
24,CC1(NC(=O)C2CC2)CN(Cc2nc(-c3ccccc3OCc3ccccc3)cs2)C1,3.21% [at 57.5 µM]
